About 2,100 (3.2%) of roughly 65,000 compounds showed an effect of 50% or more. The median lay at about -52%. The sample holds strong results, similar compounds and a random draw of the others, so the mix is not that of the screen.

In the assay the test system is Plasmodium falciparum. The assay can be described thus: Screen against P. falciparum Asexual Blood Stage (ABS), at 5uM. The class given is functional, Dd2. Conditions: tested at 5 uM.
Regarding `OCc1cc2ccccc2nc1N1CCCCC1`, the INHIBITION is reported as -56.3%. Turning to `CCc1ccccc1N1CC(c2nnc(N)s2)CC1=O` (configuration not stated), the INHIBITION is -94.9%.

`CN(C)CCN(Cc1ccc(C(F)(F)F)cc1)C(=O)c1cc[nH]n1`: the INHIBITION is reported as 35.8%. As for `O=C(O)c1ccccc1CN1CCC2(Cc3ccccc3CNC2=O)C1` (configuration not stated), the INHIBITION was found to be -111%. The value for `O=C1CC[C@H]2[C@H](CCN2S(=O)(=O)C2CC2)N1CCN1CCCC1` was -109%; that for `CCS(=O)(=O)Nc1ccc2oc(C)c(C(=O)OC)c2c1` was -54.7%.

For `C=Cn1cc(CN2CCC(c3ncc(Cl)cc3S(C)(=O)=O)CC2)c(C)n1`, the INHIBITION came out at 14.8%. For `Cc1noc(C)c1CN1CCCC(CN(C(=O)OC(C)(C)C)C(C)C)C1` (configuration not stated), the INHIBITION is listed as 54.1%. `CCC1CN(C(=O)NCc2cccnc2-n2cccn2)CCO1` (configuration not stated): the INHIBITION is -88.4%.

In the case of `Cc1occc1C(=O)N1CC[C@H]2C[C@@H](c3nnc(C4CC4)o3)O[C@@H]2C1`, the INHIBITION is listed as -11.7%. `CCS(=O)(=O)CCNC1CCN(c2nc3ccc(Cl)cc3s2)CC1`: the INHIBITION is reported as -52%. In the case of `CC(C)n1ncc2c1NC(=O)CC21C(=O)Nc2c(Br)cc(Cl)cc21` (configuration not stated), the INHIBITION is listed as -72.6%.

Take `CN(Cc1ccoc1)C(=O)Cn1ncc(N(C)C)cc1=O`: the INHIBITION is -36.7%. For `CC(C)CS(=O)(=O)Nc1ccc2c(c1)OCC(C)(C)C(=O)N2C` the value was -28.6%. Turning to `Cc1ccc(Nc2nccc(C3CCN(C(=O)CN)C3)n2)nc1` (configuration not stated), the INHIBITION is -205%. Turning to `Fc1ccc(NC2CCCN(Cc3ccncc3)C2)cc1` (configuration not stated), the INHIBITION was -65.4%. The value for `COCC(=O)N[C@@H]1CN(Cc2ccc3c(c2)OCCO3)C[C@H]1O` was -66.5%. Take `OC(CNc1nc(C2CCCC2)nc2c1CCNCC2)C(F)(F)F` (configuration not stated): the INHIBITION was found to be 64.6%.

Regarding `NC(=O)CN1CCC(NC(=O)COc2ccc(Cl)c(Cl)c2)CC1`, the INHIBITION is -138%. Regarding `O=C(NCCNc1ccc(Br)cn1)c1ccc(O)cc1`, the INHIBITION is -20.5%.

Turning to `CO[C@H]1CN(C(=O)c2cn3cc(C)ccc3n2)CC[C@@]12CCCO2`, the INHIBITION is listed as -142%.

With `CN(c1ccc(Cl)c(C(=O)NCCCN2CCOCC2)c1)S(C)(=O)=O`, the INHIBITION is -93.1%. Take `CCC(=O)N1CCN(c2ncnc3c(C)nn(C)c23)CC1`: the INHIBITION is -52.3%.

Turning to `CC(C)CN1C(=O)CCC12CCC(NC(=O)NCc1cccnc1)CC2` (configuration not stated), the INHIBITION is reported as -167%. `CCc1nc(CCNC(=O)Nc2ccc(C(=O)NC)cc2)cs1`: the INHIBITION was -114%. Regarding `COc1ccc(C(O)CN2CC(n3nc(C)cc3C)C2)cc1` (configuration not stated), the INHIBITION was 49.2%. As to `Cc1cc(NC(=O)NCC(O)c2ccc(F)cc2)n(C)n1` (configuration not stated), the INHIBITION was 18.3%.

Take `Cc1nc(CNCc2c(C)nn(C)c2N2CCOCC2)cs1`: the INHIBITION is on record as 27.5%. For `Cc1cccc2c(CCNC(=O)NCC[S+](C)[O-])c[nH]c12` (configuration not stated), the INHIBITION was found to be -103%. For the molecule `c1cc(-c2cncnc2)cc(-c2ccn(CC3CCNC3)n2)c1` (configuration not stated), the INHIBITION is recorded as 13.9%. As for `Cc1cc(C(=O)N2CCc3ncnc(-c4cnn(C)c4)c3CC2)c(C)o1`, the INHIBITION is on record as -23.2%.

Regarding `COc1ccc(C(NCc2ccc(C#N)cc2)C2CC2)cc1` (configuration not stated), the INHIBITION came to 60.9%. Regarding `O=C(c1ncoc1C1CC1)N1CCCN(CCCc2ccccc2)CC1`, the INHIBITION is 69.7%. Turning to `CCOCCC(=O)Nc1ccnn1-c1ccc(Cl)cc1`, the INHIBITION was -23.8%.

On to `COc1cccc(CNCC2CCN(CC(C)O)CC2)c1OC` (configuration not stated), for which the INHIBITION is -2.28%. As to `Cn1cc(NC(=O)c2cccc(-n3cnnn3)c2)cn1`, the INHIBITION is recorded as -36%. As for `O=C1C(NCc2nnc3n2CCCC3)CCN1c1ccccc1Cl` (configuration not stated), the INHIBITION is -35.2%. On to `COc1ccc([C@@H]2CN(Cc3cccnc3N)C[C@H]2NC(C)=O)cc1`, for which the INHIBITION is given as -59.7%. As to `O=C1CCCC2=Nc3nonc3NC(c3cc(Cl)ccc3F)C12` (configuration not stated), the INHIBITION is recorded as -54%. For `O=C(Nc1cnn(COc2ccc(F)cc2Cl)c1)C1CC1` the value was 67.2%. Take `CCS(=O)(=O)N1CCC2(CCCN(Cc3ccc(F)c(F)c3)C2=O)C1` (configuration not stated): the INHIBITION is listed as -68%. In the case of `Cn1c(CN2CCOCC2)cc(=O)c(O)c1CN1CCCC1`, the INHIBITION was -205%. The value for `CCc1nnc2n1CCN(Cc1ncc(-c3ccccc3)o1)C2` was 46.9%. Take `CC(C)(CNC1CCCN(Cc2ccccc2F)C1)CN1CCOCC1` (configuration not stated): the INHIBITION is reported as 56.4%.

Take `c1ccc(Cc2noc(CCNC3CCOC4(CCOCC4)C3)n2)cc1` (configuration not stated): the INHIBITION was -43.3%.

Regarding `COc1ccc(CN2C[C@@H]3OCCN(CCN(C)C)[C@@H]3C2)cc1`, the INHIBITION was 66.9%. As to `C[C@@H](O)[C@H](NC(=O)c1csc2nc(-c3ccccc3F)cn12)C(N)=O`, the INHIBITION is given as -41.1%. In the case of `CN1CCCC1CNC(=O)CCOc1ccc(Br)cc1` (configuration not stated), the INHIBITION is reported as 62.6%. For `Cc1ccc(C(=O)N2C[C@H]3CCC[C@@]3(COc3ccccn3)C2)nc1`, the INHIBITION was 9.4%. As to `COc1cc(C)sc1C(=O)NCCNc1ccccc1`, the INHIBITION was 18.7%. In the case of `COc1ccc(OCC2CCCN(Cc3ccncc3)C2)cc1` (configuration not stated), the INHIBITION was 4.05%. `O=C(NCCN1CCC(c2cccs2)CC1)Nc1cccs1`: the INHIBITION amounted to 64.2%. As for `Cc1cc(C[C@@H]2CCC[C@H]2NCc2ccccc2F)on1`, the INHIBITION stood at -4.92%.

On to `CC(C)(C)[S+]([O-])CCNC(=O)c1ccc(Cl)c2cccnc12` (configuration not stated), for which the INHIBITION is reported as -46.8%. Consider `Cc1c(C)n(-c2ccccn2)c2nc3c(c(N)c12)CCCC3`, for which the INHIBITION is 21.3%. Regarding `CC(C)CNC(=O)c1c(-n2cnnn2)sc2c1CCCC2`, the INHIBITION was -47.3%. With `N[C@@H]1c2ccccc2C2(CCN(c3ccc(C(F)(F)F)cn3)CC2)[C@H]1O`, the INHIBITION was -38.4%.

`Cc1nccc(NCc2cncc3c2CCN(S(C)(=O)=O)C3)n1`: the INHIBITION is -102%.

For `c1nc(NCc2cc3n(n2)CCN(C2CCCCC2)C3)c2nc[nH]c2n1`, the INHIBITION was -10.3%. In the case of `CCN1CCC2(CC1)CC(COC)N(Cc1csc(C)n1)C2` (configuration not stated), the INHIBITION is listed as -19.2%. On to `COC(=O)c1ccc(CN(C)C(=O)c2cnsn2)cc1`, for which the INHIBITION is recorded as -39.8%. For the molecule `CC(=O)N(c1ccc(C)cc1)c1nc(CN2CCCCC2C)cs1` (configuration not stated), the INHIBITION came to 61.8%. With `O=C(CCNC(=O)c1cccc(OC(F)F)c1)Nc1cccnc1`, the INHIBITION is given as -128%. For `COCCN(CC1CCCN(C2Cc3ccccc3C2)C1)C(=O)CSC` (configuration not stated) the value was 1.3%; for `Cc1cc(Oc2ccccc2F)nc(C2CCCCN2)n1` (configuration not stated), 57.5%; for `CC(=O)NC1CCCN(Cc2csc(-c3ncccn3)n2)C1` (configuration not stated), -89.8%. Take `CCN1C[C@@H]2CN(S(=O)(=O)c3cccs3)C[C@@H]2C1=O`: the INHIBITION was 64.6%.

These data come from ChEMBL document CHEMBL4513216, “Probing the Open Global Health Chemical Diversity Library for Multistage-Active Starting Points for Next-Generation Antimalarials” (ACS Infect Dis, 2020).
